Screens: PubChem BioAssay, National Center for Advancing Translational Sciences (NCATS)
Rows were chosen to be rich in hits. Some 5.3% of all compounds tested hit in one or more screens of this group.
Vaccinia Venus: vaccinia inhibition (Venus reporter); Vaccinia virus Venus reporter expression, fluorescence; Potency, µM (highest dose often 36.5 µM), hits mostly inhibitors; 0.46% of 330,000 active; AID 720580; calls by dose curve; tested in A549 cells; also: nearly all actives have a fitted effect of over 30% in size
VACV mCherry inh: inhibitors of vaccinia virus infection (mCherry reporter signal); Vaccinia virus mCherry reporter infection, fluorescence; Potency, µM (highest dose often 36.5 µM), most hits filed as inhibitors; 0.63% of 310,000 active; calls by dose curve; tested in A549 cells; also: nearly all actives have a fitted effect of over 35% in size
Marburg entry inh: inhibitors of Marburg virus binding or cell entry | Marburg virus pseudotyped entry inhibition, cell reporter | Potency, µM (top dose mostly 37.8 µM), hits mostly inhibitors | 1.8% of 300,000 active | AID 540276; calls by dose curve; tested in HEK293 cells
HCV inhibitor: blocks hepatitis C virus | Huh7.5.1 HCVcc-Cre infection, luciferase reporter, 44 h | AID 651820 | Potency, µM (highest dose often 41.8 µM), hits mostly inhibitors | 3.4% of 340,000 active; active = well fitted inhibition curve with a large enough effect; inconclusive = small, poorly fitted or top-dose-only effect, or another doubt; inactive = no such curve, though single readings can be large or run the other way
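Seed cells (1,000/well) for 4 h; treat with compound and infect with HCVcc-Cre, moi about 0.5. Incubate 44 h, then detect luciferase activity.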
Lassa entry inh: inhibitors of Lassa virus binding or cell entry; Lassa virus pseudotype entry inhibition, cell reporter; Potency, µM (highest dose often 37.9 µM), hits mostly inhibitors; 1.2% of 300,000 active; calls by dose curve; tested in HEK293 cells; also: nearly all actives have a fitted effect of over 50% in size
FMDV antiviral: foot and mouth disease virus antiviral activity; FMDV antiviral cell-based qHTS; Potency, µM (titrated, usually from 57.9 µM), most hits filed as inhibitors; 1.2% of 410,000 active; AID 1159524; calls by dose curve; tested in HEK293T cells; also: read-out not given here; nearly all actives have a fitted effect of over 45% in size
Each line names hits and unclear results; the compound was inactive in the other large screens.

Cc1cccc(N2C(=O)NC(=O)/C(=C\c3cccn3-c3ccc(Cl)cc3)C2=O)c1	Vaccinia Venus inconclusive, Marburg entry inh inconclusive, HCV inhibitor inconclusive, Lassa entry inh inconclusive, FMDV antiviral 10µM (no result: VACV mCherry inh)
O=CNc1ccc(/C=C/c2ccnc3ccccc23)cc1	none (no result: Marburg entry inh, HCV inhibitor, Lassa entry inh, FMDV antiviral)
C=C1C(=O)OC2C1CCC(C)C1(O)C=CC(=O)C21C (configuration not stated)	VACV mCherry inh inconclusive, HCV inhibitor 8.9µM, FMDV antiviral 40µM (no result: Marburg entry inh, Lassa entry inh)
Cc1ccc2c(=O)cc(C(=O)Nc3sc4c(c3C(=O)NCc3cccnc3)CCCC4)oc2c1C	none (no result: HCV inhibitor)
CN(C)CC1CC/C(=C\c2ccc(O)cc2)C1=O (configuration not stated)	VACV mCherry inh inconclusive, Marburg entry inh inconclusive, HCV inhibitor inconclusive, Lassa entry inh 11.2µM, FMDV antiviral inconclusive
NS(=O)(=O)c1ccc(CNC(=S)Nc2ccc(Cl)c(Cl)c2)cc1	Marburg entry inh inconclusive
Cc1nn(C(C)(C)C)c(OC(=O)c2cccc(F)c2)c1Sc1ccccc1	none (no result: HCV inhibitor)
Cn1c(-c2ccccc2)c[n+]2c1-c1ccccc1C2	VACV mCherry inh inconclusive, HCV inhibitor 11.2µM (no result: Marburg entry inh, Lassa entry inh)
C=C1C(=O)OC2C1CCC(C)C1C=CC(=O)C12C (configuration not stated)	Vaccinia Venus inconclusive, VACV mCherry inh 11µM, Marburg entry inh 11µM, HCV inhibitor inconclusive, Lassa entry inh inconclusive, FMDV antiviral inconclusive
Cc1ccc(NC(=O)Cn2c(-c3cncs3)nc3ccccc32)cc1Br	Lassa entry inh inconclusive (no result: Marburg entry inh, HCV inhibitor)
CCOc1ccc(Oc2ccccc2NC(=O)CSCC(=O)Nc2cc(C)on2)cc1	Marburg entry inh inconclusive, HCV inhibitor 8.9µM, Lassa entry inh inconclusive, FMDV antiviral inconclusive
O=C(c1ccccn1)N(Cc1ccco1)C1(C(=O)NC2CCCC2)CCCCC1	HCV inhibitor inconclusive, FMDV antiviral inconclusive
CCCN1C=CC(=C2C(=O)c3ccccc3C2=O)C=C1	Marburg entry inh 0.206µM, Lassa entry inh 0.206µM, FMDV antiviral 1µM (no result: Vaccinia Venus, VACV mCherry inh)
CCn1c(SCC(=O)Nc2ccc3c(c2)OCCO3)nnc1-c1ccccn1	none (no result: Vaccinia Venus, VACV mCherry inh)
CCOc1cc(CNC(C)(C)CO)cc(Br)c1OCc1ccc(Cl)cc1Cl	Vaccinia Venus inconclusive, VACV mCherry inh inconclusive, Marburg entry inh 18µM, HCV inhibitor 2.8µM, Lassa entry inh inconclusive, FMDV antiviral inconclusive
COC(=O)c1cccc(-c2ccc(C(c3c(C)[nH][nH]c3=O)c3c(C)[nH][nH]c3=O)o2)c1	FMDV antiviral inconclusive
CC1CC(C)CN(c2ncc3c(n2)CC(c2ccc(Cl)cc2)CC3=O)C1 (configuration not stated)	none (no result: Vaccinia Venus, VACV mCherry inh)
COc1ccc(NC(=O)CS(=O)(=O)Cc2nc(-c3ccc(C)cc3)oc2C)cc1	none
CN(C)CCCNC(=O)c1ccc(Cl)c(S(=O)(=O)N2CCCCCC2)c1	Marburg entry inh inconclusive, HCV inhibitor inconclusive
COc1ccc(N(C(=O)c2snc(C(N)=O)c2N)C(C(=O)NCc2ccccc2)c2ccc(F)cc2)c(OC)c1 (configuration not stated)	Marburg entry inh inconclusive, HCV inhibitor inconclusive, Lassa entry inh 8.9µM
COc1ccc(OC)c(C(=O)C(=O)c2cc(OC)ccc2OC)c1	Marburg entry inh inconclusive, HCV inhibitor inconclusive
C[C@H](NS(=O)(=O)c1ccc(Cl)cc1)C(=O)OCC(=O)NCCc1ccc(S(N)(=O)=O)cc1	none (no result: Vaccinia Venus, VACV mCherry inh, Marburg entry inh, Lassa entry inh)
Cc1nc(SCC(=O)Nc2nc3ccccc3s2)c(C#N)c(C)c1C	Marburg entry inh inconclusive, HCV inhibitor inconclusive, Lassa entry inh inconclusive, FMDV antiviral 0.1µM (no result: Vaccinia Venus, VACV mCherry inh)
O=C(Nc1sc2c(c1C(=O)NCc1cccnc1)CCCC2)c1ccco1	Marburg entry inh inconclusive, HCV inhibitor 7.9µM (no result: Vaccinia Venus, VACV mCherry inh)
Cc1ccc(Cl)cc1N1CCN(CCN)CC1	VACV mCherry inh inconclusive, HCV inhibitor 10µM
CN(C)CC1CCC/C(=C\c2ccc(OC(=O)/C=C/c3ccccc3)cc2)C1=O (configuration not stated)	HCV inhibitor inconclusive, FMDV antiviral 39.8µM
COc1ccc(C(=O)Nc2ccc3nc(N4CCC(C)CC4)cc(C)c3c2)cc1	Marburg entry inh inconclusive, FMDV antiviral 32µM (no result: HCV inhibitor)
O=C(Cn1cc(C(F)(F)F)ccc1=O)N/N=C/c1ccccc1O	VACV mCherry inh 16µM, HCV inhibitor inconclusive (no result: Marburg entry inh, Lassa entry inh)
Cc1cccc(Nc2nnc(SCC(=O)Nc3cccc(S(=O)(=O)N4CCCCC4)c3)s2)c1	Marburg entry inh inconclusive, HCV inhibitor 13µM, Lassa entry inh inconclusive
O=C(c1ccco1)N1CCCC(c2nc3c(nnn3Cc3ccccc3)c(=O)[nH]2)C1 (configuration not stated)	none
COC(=O)c1ccccc1NC(=O)CN1CCC(n2nnc3cc(C(F)(F)F)ccc32)CC1	none
CCc1cc(Cn2nc(-c3ccccc3)cc2C(=O)NCc2cccc(C(F)(F)F)c2)on1	HCV inhibitor inconclusive (no result: Marburg entry inh, Lassa entry inh)
Cc1cccc(N2CCN(C(=O)C3CCN(c4ncnc5c4nc4n5CCCCC4)CC3)CC2)c1C	Vaccinia Venus inconclusive, HCV inhibitor 7.1µM, Lassa entry inh inconclusive, FMDV antiviral 20µM (no result: Marburg entry inh)
CCOC(=O)[C@@H]1CSc2[nH]c(=O)sc2[C@@H]1c1ccccc1	none (no result: Vaccinia Venus, VACV mCherry inh, HCV inhibitor, Lassa entry inh, FMDV antiviral)
Cc1cc(C(F)(F)F)c(C#N)c(SCC(=O)Nc2nc3ccccc3s2)n1	Marburg entry inh 4.47µM, HCV inhibitor inconclusive, Lassa entry inh inconclusive, FMDV antiviral inconclusive
Cc1cc(O)c(-c2cc(C(=O)Nc3sc4c(c3C(=O)NCc3ccco3)CCC4)[nH]n2)cc1C	VACV mCherry inh inconclusive, HCV inhibitor inconclusive (no result: Marburg entry inh, Lassa entry inh)
CCOC(=O)c1oc2ccc(CNC3CCCCC3)c(Cl)c2c1C	Marburg entry inh 7.3µM, HCV inhibitor inconclusive, Lassa entry inh inconclusive (no result: FMDV antiviral)
Cc1cc(-n2c(C)cc(C(=O)CSc3nnnn3-c3ccccc3)c2C)no1	HCV inhibitor 8.9µM, Lassa entry inh inconclusive
CCOC(=O)C1=C(CCc2ccccc2)NC(=O)NC1c1cccc([N+](=O)[O-])c1 (configuration not stated)	Vaccinia Venus inconclusive, HCV inhibitor inconclusive (no result: Marburg entry inh, Lassa entry inh)
COC(=O)C1CCN(Cc2ccc3c(c2)CN(C(=O)c2ccnn2C)CCO3)CC1	none (no result: Marburg entry inh, HCV inhibitor, Lassa entry inh)
CN1CC(c2ccccc2)C2(SC(=S)N(Cc3ccco3)C2=O)C12C(=O)Nc1ccccc12 (configuration not stated)	Marburg entry inh inconclusive, HCV inhibitor 7.1µM, Lassa entry inh inconclusive, FMDV antiviral inconclusive (no result: Vaccinia Venus, VACV mCherry inh)
COc1ccc(CN2C(=O)c3ccccc3C2c2nnnn2-c2ccc3c(c2)OCCO3)cc1OC (configuration not stated)	none (no result: Marburg entry inh, HCV inhibitor, Lassa entry inh)
COc1ccccc1N(C(=O)c1snc(C(N)=O)c1N)C(C(=O)NCc1ccccc1)c1ccc(O)cc1 (configuration not stated)	Lassa entry inh 4.5µM
